Bioassay records from PubChem.
Rows were chosen to be rich in hits. Some 1.6% of all compounds tested hit in one or more screens of this group.
p53ts 39C kill = qHTS Screen for Compounds that Selectively Target Cancer Cells with p53 Mutations: Cytotoxicity of p53ts Cells at the Nonpermissive Temperature; AID 902, 2007; H1299-p53A138V viability at 39C, ATP luminescence, 24 h; 1.5% of 130,000 active; Potency, µM (titrated, usually from 46.1 µM), for inactives: top-dose activity change, negative = cell killing, hits mostly cytotoxic; note: potency is the fitted concentration of half-maximal effect; % is set by controls: 0 for no effect and ±100 for the full control effect; nearly all actives have a fitted effect of over 55% in size
GFP derepression = qHTS Assay for Epigenetic Modulators; mouse C127i GFP locus derepression, cytometry, 30 h; Potency, µM (titrated, usually from 46.1 µM), inactives show top-dose GFP derepression (activation); 0.09% of 68,000 active; note: % of control where 0% means no effect
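Murine C127i mammary cells carrying a silenced, stably integrated CMV-driven GFP reporter were treated with compound for 30 hours at 37 C. After PBS washes, GFP-positive cells were counted by laser-scanning microplate cytometry.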
UbGFP stabilizer = Ubiquitin-GFP Assay; Ubiquitin-GFP reporter cells, proteasome inhibition, GFP fluorescence; response scale: untreated = 0%, 10 µM MG-132 = 100%; Potency, µM (highest dose often 45.9 µM), for the others: top-dose activation (GFP accumulation), hits mostly activators; 67,000 tested, under 10 active; AID 526, 2006; active = well fitted activation curve with a large enough effect, not every such curve was filed as active; inconclusive = small, poorly fitted or top-dose-only effect, or another doubt; inactive = no such curve, though single readings can be large or run the other way; note: potency is the fitted concentration of half-maximal effect
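U2OS Ub(G76V)-GFP reporter; O/N plating, 0.5% FBS; cpd 46 uM–2.9 nM, 4 h, 37 °C; GFP+ cell count, 488/515 nm; norm. to basal vs 10 uM MG-132; CRC fit.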
Imprint erasure = qHTS Assay for Compounds that Induce Erasure of Genomic Imprints; mouse ES Peg3-LacZ reporter, beta-gal luminescence, 40 h; 0.02% of 110,000 active; AID 1948, 2009; Potency, µM (highest dose often 60.7 µM), without a hit: at the highest dose activity change, positive = activation, usual class: activators; note: potency is the fitted concentration of half-maximal effect
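Each well holds 300 Peg3LacZ-Neo (maternal) female ES cells incubated 40 h at 37C, 5% CO2. LacZ is measured by BetaGlo luminescence, with AC50 and maximum efficacy derived from dose-response curves.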
HBB splicing = qHTS Assay for Modulators of Hemoglobin Beta Chain Splicing. HBB splicing reporter cell assay, activation; EGFP reporter with mutant IVS2-654 intron; response scale: normalised to 500 nM splice-correcting PNA. Potency, µM (doses to about 46.1 µM), inactives show at the top dose activation, actives largely listed as activators. 0.06% of 65,000 active; note: potency is the fitted concentration of half-maximal effect; 0% is about no effect
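HeLa cells stably expressing EGFP interrupted by mutant beta-globin intron 2 (IVS2-654), 500/well in 2% FCS. Treated with compound for 2 days at 37C. Splicing correction scored as total well GFP intensity (488 nm excitation, 500-520 nm emission); 500 nM antisense PNA served as control.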
p53ts 32C kill = qHTS Screen for Compounds that Selectively Target Cancer Cells with p53 Mutations: Cytotoxicity of p53ts Cells at the Permissive Temperature | H1299-p53A138V at 32C, ATP luminescence viability, 24 h | Potency, µM (doses to about 46.1 µM), for the others: top-dose activity change, negative = cytotoxicity, hits mostly cytotoxic | 0.93% of 130,000 active | AID 924, 2007;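 note: potency is the fitted concentration of half-maximal effect; 0% = DMSO and -100% = full killing by reference compound; nearly all actives have a fitted effect of over 55% in size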
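Viability by ATPlite luminescence after 24 h compound treatment (up to 46 uM) at the permissive 32C. Cells are H1299 carrying p53 A138V. Scale runs from DMSO basal to 100 uM tamoxifen as full kill; AC50 from Hill fits.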
Active calls of the source: *; [ ] = dose if it differs, or a comment. Unless noted, calls come from the whole dose curve; as a rule, active = well fitted curve in the direction sought with a large enough effect; inconclusive = small, poorly fitted or top-dose-only effect, or another doubt; inactive = no such curve, though single readings can be large; an effect the other way counts as inactive or inconclusive.

How did CC1CN(C(=O)c2ccc(C(=O)c3ccccc3)cc2)CC(C)O1 (stereo not given) do in these assays?
p53ts 39C kill: -12%; GFP derepression: 0%; UbGFP stabilizer: -1%; Imprint erasure: -17%; HBB splicing: -2%; p53ts 32C kill: 0%

Results for COc1ccc2nc(NC(=O)c3nc(S(=O)(=O)Cc4ccc(C)cc4)ncc3Cl)sc2c1 ?
p53ts 39C kill: 6.3µM*; Imprint erasure: -18%[10.9 µM]; p53ts 32C kill: inconclusive

How did COc1ccc(-n2ncc3c(NC4CCCC4)ncnc32)cc1 do in these assays?
p53ts 39C kill: 2µM*; Imprint erasure: -16%[10.9 µM]; p53ts 32C kill: 5µM*

What do the screens show for `Fc1ccc(-c2nc3c4c(-c5ccccc5)c(-c5ccccc5)oc4ncn3n2)cc1`?
p53ts 39C kill: 16%; Imprint erasure: inconclusive; p53ts 32C kill: 11%

What do the screens show for `COc1ccc(OC)c(NC(=O)c2sc3nc4c(cc3c2N)CCCCCC4)c1`?
p53ts 39C kill: 13µM*; Imprint erasure: -19%[10.9 µM]; p53ts 32C kill: inconclusive

How did CCC(C)c1ccc(OCC(=O)Nc2ccc(-c3nc4ncccc4o3)cc2)cc1 (stereo not given) do in these assays?
p53ts 39C kill: 10µM*; Imprint erasure: -18%[10.9 µM]; p53ts 32C kill: inconclusive

Results for Fc1ccc(C2=CC(c3ccc(F)cc3)n3c(nc4ccccc43)N2)cc1 (stereo not given) ?
p53ts 39C kill: 13µM*; Imprint erasure: -21%[10.9 µM]; p53ts 32C kill: 10µM*

How did COc1ccc(F)cc1S(=O)(=O)Nc1cccc(-c2ccc(N3CCC(C)CC3)nn2)c1 do in these assays?
p53ts 39C kill: 7.9µM*; Imprint erasure: -8%[10.9 µM]; p53ts 32C kill: inconclusive

How did S=c1nc[nH]c2nc[nH]c12 do in these assays?
p53ts 39C kill: 7.9µM*; Imprint erasure: 4%; p53ts 32C kill: inconclusive

What do the screens show for `O=c1/c(=C/c2ccccn2)sc2nc3ccccc3n12`?
p53ts 39C kill: inconclusive; GFP derepression: 2%; UbGFP stabilizer: 12%[9.17 µM]; Imprint erasure: 7%; HBB splicing: -2%[0.0738 µM]; p53ts 32C kill: 10µM*

How did COc1cccc2sc(N(C)c3ccccc3)nc12 do in these assays?
p53ts 39C kill: 13µM*; GFP derepression: -2%; UbGFP stabilizer: -2%; Imprint erasure: -64%; HBB splicing: -7%[57.5 µM]; p53ts 32C kill: 10µM*

What do the screens show for `O=C(CSc1cn(CC(=O)N2CCCC2)c2ccccc12)Nc1ccc(Cl)cc1`?
p53ts 39C kill: 13µM*; Imprint erasure: -15%[10.9 µM]; p53ts 32C kill: -4%

How did CN1/C(=C\C(=O)c2cccs2)Sc2ccccc21 do in these assays?
p53ts 39C kill: 10µM*; GFP derepression: -1%; UbGFP stabilizer: -3%; Imprint erasure: -86%; HBB splicing: 4%; p53ts 32C kill: 10µM*

What do the screens show for `COc1ccc(C)cc1Nc1nc(N)c2cc(OC)c(OC)cc2n1`?
p53ts 39C kill: 20µM*; Imprint erasure: 8%[10.9 µM]; p53ts 32C kill: 20µM*

Results for C=CCc1c(C)nc2nc(SCC(=O)Nc3ccc(C)c(C)c3)nn2c1C ?
p53ts 39C kill: 13µM*; Imprint erasure: -15%[10.9 µM]; p53ts 32C kill: -12%

What do the screens show for `CCOc1ccc(N2C(=O)CC(SCCN)C2=O)cc1` (stereo not given)?
p53ts 39C kill: 13µM*; GFP derepression: 0%; UbGFP stabilizer: -1%; p53ts 32C kill: 13µM*

What do the screens show for `O=C(Nc1ccc(-c2nc3ccccc3[nH]2)cc1)C1CCCO1` (stereo not given)?
p53ts 39C kill: 4µM*; GFP derepression: -4%; UbGFP stabilizer: 3%; Imprint erasure: -89%; HBB splicing: 0%; p53ts 32C kill: 2.5µM*

What do the screens show for `C=CCN1C=CC(=C/C=C(/C#N)C(=O)OCC)C=C1`?
p53ts 39C kill: inconclusive; p53ts 32C kill: 10µM*

How did Cc1ccc(N2C(=O)c3[nH]nc(-c4ccc(Cl)cc4)c3C2c2ccc(F)cc2)cc1 (stereo not given) do in these assays?
p53ts 39C kill: inconclusive; Imprint erasure: 18%[10.9 µM]; p53ts 32C kill: inconclusive

Results for Cc1oc(-c2ccc(Cl)cc2)nc1CN1CCCC(C(=O)NCCCN2CCOCC2)C1 (stereo not given) ?
p53ts 39C kill: -29%; GFP derepression: 1%; UbGFP stabilizer: -1%; Imprint erasure: -27%; HBB splicing: 1%; p53ts 32C kill: -20%

How did O=C(Nc1ccc2c(c1)OCO2)C1CCCN(c2nc3ccccc3s2)C1 (stereo not given) do in these assays?
p53ts 39C kill: inconclusive; GFP derepression: -1%; UbGFP stabilizer: 16%; Imprint erasure: -73%; HBB splicing: -6%; p53ts 32C kill: 20µM*

How did COc1cccc(OCc2nc3ccccc3n2Cc2ccccc2C)c1 do in these assays?
p53ts 39C kill: inconclusive; Imprint erasure: -7%[10.9 µM]; p53ts 32C kill: 6%

How did CCN(C(=O)c1ccc(C(=O)N(CC)c2ccccc2C)cc1)c1ccccc1C do in these assays?
p53ts 39C kill: 16%; Imprint erasure: -8%[10.9 µM]; p53ts 32C kill: 8%

Results for COc1cccc2cc(C(C)=O)c(=O)oc12 ?
p53ts 39C kill: 1%; GFP derepression: 0%; UbGFP stabilizer: 7%; Imprint erasure: -3%; HBB splicing: 0%; p53ts 32C kill: 9%

How did Cc1ccc(-n2nnc(-c3nsc(NC(=O)c4cccc(Cl)c4)n3)c2C)cc1C do in these assays?
p53ts 39C kill: 1%; Imprint erasure: -8%[10.9 µM]; p53ts 32C kill: 2%

Results for CC(C)(C)c1ccc(OCC(=O)NCC2(N3CCOCC3)CCCCC2)cc1 ?
p53ts 39C kill: 16µM*; Imprint erasure: -11%[10.9 µM]; p53ts 32C kill: inconclusive

How did COc1ccc(Nc2cc(C(=O)NCCCN(C)C3CCCCC3)c3ccccc3n2)c(OC)c1 do in these assays?
p53ts 39C kill: inconclusive; Imprint erasure: -7%[10.9 µM]; p53ts 32C kill: -6%

Results for CCOCN(C(=O)Cn1c(CC(C)C)nc2ccccc21)c1c(C)cccc1CC ?
p53ts 39C kill: 1%; Imprint erasure: -14%[10.9 µM]; p53ts 32C kill: 20%
